# Prostate diff: promotes differentiation of LNCaP prostate cells | flow cytometry side scatter, 4 d | side scatter shift, % at 10 µM | hit rate 0.56% among 24,000 | AID 795;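 active = side scatter shift above 30%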;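 note: androgen-responsive LNCaP prostate cancer cells in charcoal-stripped serum medium; percent of cells past a gate set so DMSO wells show 10% shift; higher shift means more granular cells and more differentiation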
# FPRL1 ligand: ligands of human FPRL1, also counter-screen for FPR ligands. P25090. FPRL1-expressing cells, fluorescent ligand binding inhibition, flow cytometry. AID 441. hit rate 0.3% among 24,000. inhibition, % (no concentration beside the values);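 note: 0% = buffer alone and 100% = receptor blocker peptide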
# Target sequence (P25090 whole entry, looked up): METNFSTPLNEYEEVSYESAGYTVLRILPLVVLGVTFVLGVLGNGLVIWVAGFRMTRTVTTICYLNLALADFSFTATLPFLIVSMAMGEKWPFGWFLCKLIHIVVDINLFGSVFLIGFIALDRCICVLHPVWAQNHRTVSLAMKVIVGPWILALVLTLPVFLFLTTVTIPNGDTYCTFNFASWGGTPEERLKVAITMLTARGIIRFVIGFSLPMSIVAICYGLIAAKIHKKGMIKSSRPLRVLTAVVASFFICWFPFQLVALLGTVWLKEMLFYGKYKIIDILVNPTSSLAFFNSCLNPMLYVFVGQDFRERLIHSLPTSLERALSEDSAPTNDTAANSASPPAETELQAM
# VLA-4 antagonist: inhibition of LDV-FITC ligand binding to human VLA-4 integrin; P13612; Jurkat cells, LDV-FITC binding with Mn2+, flow cytometry; 100% = Mn2+-driven binding gain fully reversed; inhibition, % at 10 µM (by protocol); hit rate 0.2% among 24,000;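 active = inhibition above 50%; inconclusive = compound itself fluorescent, judged against control cell fluorescence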;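 note: 0% = Mn2+ stimulated cells lacking compound and 100% = ligand binding without Mn2+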
# FPR binder: ligands of human FPR, also counter-screen for FPRL1 ligands; P21462; FPR-expressing cells, fluorescent ligand binding, flow cytometry; inhibition, % (test concentration not listed); hit rate 0.74% among 24,000; AID 440;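 note: 0% = buffer wells and 100% = receptor blocker peptide wells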
# Target sequence (P21462 whole entry, looked up): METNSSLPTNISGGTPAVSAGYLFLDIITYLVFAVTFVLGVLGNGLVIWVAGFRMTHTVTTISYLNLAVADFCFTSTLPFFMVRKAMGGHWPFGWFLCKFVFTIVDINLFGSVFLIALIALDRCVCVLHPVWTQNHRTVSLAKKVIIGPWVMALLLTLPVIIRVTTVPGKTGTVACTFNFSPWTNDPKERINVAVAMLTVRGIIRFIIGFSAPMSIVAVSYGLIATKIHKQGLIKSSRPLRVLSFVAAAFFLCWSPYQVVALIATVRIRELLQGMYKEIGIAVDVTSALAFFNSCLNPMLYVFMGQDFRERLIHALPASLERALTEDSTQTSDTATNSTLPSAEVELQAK
# Autofluor Jurkat: counter-screen for VLA-4 integrin: compound autofluorescence in Jurkat cells | flow cytometry; active compounds read high; 1 = vehicle-only cell background | fluorescence ratio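 (tested at 10 µM compound in the well)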 | hit rate 0.61% among 24,000 | AID 576;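 active = fluorescence ratio above 2.44, which is 1 plus 3 SD of all ratios; inconclusive = signal too bright to measure linearly, ratio around 10 or more; inactive = fluorescence ratio below 2.44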;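 note: green fluorescence of cells measured with 488 nm excitation and 530 nm emission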
# VLA-4 allo ag: allosterically activates the human VLA-4 integrin. P13612. activation, % at 10 µM (by protocol). 24,000 tested, under 10 active. Jurkat cells, LDV-FITC binding, flow cytometry. AID 528;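 active = fluorescent ligand binding to cells raised by more than 40% of the manganese-induced maximum; inconclusive = compound's own fluorescence above 85% of the ligand control signal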;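 note: 0% = ligand binding without compound and 100% = manganese-stimulated maximal binding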
# Numbers without * were called inactive; ? = inconclusive; / = no result given; ! = repeats disagree. A selection: hits, their analogues and other compounds. The true share with any hit is near 2.4%. Cut-off read from the data, not from the text of the source, unless noted: active = inhibition above about 30%; inconclusive = no clear call, values can overlap the other calls; inactive = below that.
SMILES,Prostate diff,FPRL1 ligand,VLA-4 antagonist,FPR binder,Autofluor Jurkat,VLA-4 allo ag
COc1ccc(OC)c(/C=c2\sc3nc(-c4cccs4)nn3c2=O)c1,19.0,-44.0,?,-22.4,4.12*,?
CN(C)c1ccc(CNC2CC(C)(C)NC(C)(C)C2)cc1,36.0*,0.6,-18.5,-5.5,1.05,3.0
COc1ccc(Cl)cc1N1CCN(CCNC(=O)Nc2ccccc2C)CC1,45.0*,-0.8,5.5,13.5,0.97,-11.0
Cc1cccc2sc(NC(=O)C3CCCN(S(=O)(=O)c4cccc5nonc45)C3)nc12 (stereo unspecified),9.0,7.0,?,-12.9,2.61*,?
C=CCOC(=O)c1sc(N2C(=O)c3oc4ccccc4c(=O)c3C2c2ccco2)nc1C (stereo unspecified),4.0,1.5,20.0,-0.1,1.16,-2.0
C=CCn1c(N)c(C(=O)NCCC2=CCCCC2)sc1=S,5.0,-3.2,38.0,-3.9,1.04,-3.3
CCCCNC(=O)CC(=O)Nc1ccccc1C(=O)O,2.0,-1.1,7.0,8.3,0.93,5.0
CCCOc1ccc(C2C(C(=O)c3ccco3)=C(O)C(=O)N2CCN2CCOCC2)cc1OC (stereo unspecified),/,-4.5,/,20.0,/,/
CCOCCCNC(=O)c1cc2c(-c3ccc(Cl)cc3)nn(C)c2s1,0.0,-2.2,-13.0,3.4,0.79,14.0
C/C(=N\O)C(=O)NCc1ccncc1,6.0,4.3,?,-6.0,6.16*,?
COc1ccccc1NC(=O)c1nc[nH]c1C(=O)Nc1ccccc1OC,35.0*,4.7,-7.0,-3.5,0.98,14.0
COc1nc(-c2ccc(Cl)cc2)ccc1-c1noc(-c2ccncc2)n1,8.0,-4.4,-11.5,-0.3,1.05,0.0
COc1ccc(-n2cc(-c3ccccc3)c3c(N4CCN(CCO)CC4)ncnc32)cc1,44.0*,-1.8,8.3,4.7,1,-5.3
CCn1cc(C(=O)NC2CCCC2)c(=O)c2cc(S(=O)(=O)N3CCOCC3)ccc21,14.0,-2.0,15.0,1.5,1.09,-6.0
Cc1n[nH]c(C)c1S(=O)(=O)N1CCCC(C(=O)NCc2cccs2)C1 (stereo unspecified),8.0,-0.8,-40.0,1.6,0.8,21.0
Cc1ccc2nc3c(cc(C(=O)NCc4ccccc4)c(=N)n3CCCn3ccnc3)c(=O)n2c1,31.0*,3.2,14.8,-6.6,1.11,-8.6
CC(=O)N1CCc2cc(S(=O)(=O)CCC(=O)N3CCN(C(=O)c4ccco4)CC3)ccc21,8.0,3.2,-12.7,1.3,1.02,3.0
CCCOC(=O)NC(CC)COC(=O)Nc1cccc(C)c1C (stereo unspecified),10.0,-5.8,-7.0,-4.0,0.93,-1.0
Cc1ccc(C(=O)C2COC(=O)C2)cc1 (stereo unspecified),6.0,-4.3,-14.7,-0.6,1.08,5.0
CC1(C)S[C@@H]2[C@H](NC(=O)Cc3ccccc3)C(=O)N2[C@H]1C(=O)O,4.0,7.8,-13.5,48.4*,1.02,1.0
COc1ccc(NC(=O)CSc2nccn2-c2ccccc2)c(OC)c1,1.0,-3.0,-13.0,5.1,0.91,4.0
O=C(OC1CCCCC1)c1ccc2c(c1)C1C=CCC1C(C(=O)O)N2 (stereo unspecified),8.0,6.3,?,9.8,3.81*,?
CSCCC1C(C#N)=C(N)Oc2n[nH]c(-c3cccs3)c21 (stereo unspecified),2.0,5.6,-2.0,30.1*,1.01,-11.0
COCCCN1C(=O)C(O)=C(C(=O)c2ccco2)C1c1ccc(Br)cc1 (stereo unspecified),8.0,-4.5,-10.0,47.6*,1.02,4.0
CC1CCCN(C(=O)CN2C(=O)c3ccccc3C2=O)C1 (stereo unspecified),9.0,3.7,-10.5,-4.1,0.98,-0.5
SMILES,Prostate diff,FPRL1 ligand,VLA-4 antagonist,FPR binder,Autofluor Jurkat,VLA-4 allo ag
O=C(NC1CCCC1)c1ccc(CS(=O)(=O)c2ccc(Br)cc2)o1,5.0,-10.0,10.0,-8.9,1.06,-7.0
COc1ccc2nc(Nc3nc(C)c(C(C)=O)s3)sc2c1,7.0,58.8*,63.0*,5.5,1.16,-12.0
COC(=O)c1ccccc1NC(=O)c1cnc2sccn2c1=O,9.0,-2.4,?,-0.4,1.03,?
Cc1cnn(Cc2ccccc2)c1N,6.0,-2.3,-6.0,-5.4,1.11,0.5
Cn1c(=O)cc(OCC(=O)NCCCN2CCN(c3ccccc3F)CC2)c2ccccc21,9.0,0.3,-10.0,2.8,1.14,-2.0
COc1ccc(-c2cc(C(F)(F)F)nc(N3CCOCC3)n2)cc1OC,3.0,23.2,12.2,-11.5,1.03,-10.3
CCCCOc1cc(C(=O)NCCN(CC)CC)c2ccccc2n1,7.0,0.1,-2.0,49.0*!,1.01,4.0
CCCCn1c(NC(C)=O)c(C#N)c2nc3ccccc3nc21,/,3.6,/,66.4*,/,/
O=C1N2c3ccccc3CCc3cccc(c32)C1(O)C(F)(F)F (stereo unspecified),6.0,-13.0,-7.5,-1.9,0.98,-3.0
O=c1c2c(nc3c(-c4cccc5ccccc45)c[nH]n13)CCC2,/,-0.8,/,-14.5,/,/
COc1ccc(OC)c(C2C(C(=O)c3ccco3)=C(O)C(=O)N2CCCN2CCOCC2)c1 (stereo unspecified),/,1.3,/,49.8*,/,/
Cn1nc(-c2ccc(Cl)cc2)c2cc(C(=O)NCCN3CCOCC3)sc21,9.0,2.9,?,-0.9,1.27,?
Cc1sc2nc3c(C(=O)N4CCN(c5ncccn5)CC4)cccn3c(=O)c2c1C,9.0,16.6,17.0,12.9,1.1,-2.0
COc1ccc(-n2c(Cc3cccn3C)nnc2SCC(=O)Nc2ccc(Cl)cc2)cc1,9.0,1.0,7.0,55.6*,0.9,-4.0
CCCC(=O)c1cc2ccccc2oc1=O,0.0,1.3,-34.0,3.5,1,0.0
CCOC(=O)c1c(NC(=O)c2cc(C3CC3)on2)sc2c1CCCC2,11.0,58.2*,-5.0,9.6,1.04,1.0
Cc1cccc(-n2nc3c(c2NC(=O)c2ccco2)CSC3)c1C,5.0,-1.7,2.0,96.4*,1.02,-7.0
CC(C)N=c1cc2n(-c3ccc(Cl)cc3)c3ccccc3nc-2cc1Nc1ccc(Cl)cc1,1.0,18.0,?,7.8,3.9*,?
COc1ccc(-c2c(=O)n(OCc3ccccn3)c3ccccc3[n+]2[O-])cc1OC,11.0,6.1,?,0.3,2.5*,?
CN(C)Cc1cn(CCC(=O)O)c2ccccc12,10.0,12.8,?,0.0,1.1,?
O=C(Cn1cc2c(n1)CCCC2)Nc1cc(-c2cccc(Cl)c2)no1,11.0,-2.2,-12.0,26.0,1.1,3.0
COc1cc(N2C(=O)NC3CC2(C)Oc2ccccc23)cc(OC)c1OC (stereo unspecified),6.0,-9.3,-4.0,0.4,0.91,3.0
Cc1ccnc(NC2c3ccccc3C(=O)N2Cc2ccccc2Cl)c1 (stereo unspecified),9.0,4.2,23.0,-5.7,1.21,-8.0

# High-throughput results: PubChem BioAssay, NMMLSC
